# Measurements taken from PubChem BioAssay AID720551 (National Center for Advancing Translational Sciences (NCATS), 2013).
# The whole screen tested about 340,000 compounds, of which about 1,300 (0.38%) were called active.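 The calls were made as follows: active = maximum activity change below -70%; inconclusive = maximum activity change between -70% and -50%; inactive = maximum activity change above -50%.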 This excerpt belongs to a sample that is enriched for actives.
# Biological target: Voltage-gated inwardly rectifying potassium channel KCNH2 (Homo sapiens) (UniProt Q12809)
# Test: qHTS for Inhibitors of KCHN2 3.1: Wildtype qHTS
# Settings: U2OS, BacMam KCNH2, thallium flux FluxOr; at 1.84 µM; hits give low values
# Excerpt: Many antipsychotic drugs that inhibit the neurotransmitter dopamine also bind to hERG1 channel which might help explain their antipsychotic activity but also produces cardiac side effects. The discovery of the novel KCNH2 3.1 isoform offers a potential new target for the development of antipsychotic drugs without cardiac side effects. This proposal will use a high throughput thallium flux assay developed for KCNH2 to screen compounds that modulate the activity of KCNH2 3.1. The wild type KCNH2 channel will also be screened in parallel to help define the selective modulators of this KCNH2 3.1 potassium channel. The resulting compounds will be validated in electrophysiology experiments. The availability of animal models will allow future testing in vivo for effects on memory and other aspects of animal physiology linked with psychosis. NIH Chemical Genomics Center [NCGC] NIH Molecular Libraries Probe Centers Network [MLPCN] MLPCN Grant: MH096539 Assay Submitter (PI): James Barrow, Johns Hopkins University, Lieber Institute for Brain Development
# U2OS cells were resuspended in cell media containing 10% fetal calf serum (FCS) at a concentration of 2 million cells / mL. The solution was treated with the Wild-type virus at 2.03 x 10^8 / mL and allowed to incubate at room temperature in the dark. After 4 hours of incubation, DMEM + 10% fetal bovine serum (FBS) was added to the cell solution. Three microliter was then dispensed into a 1536 tissue culture treated black assay plates which were incubated overnight at 37 C. Two microliter of loading buffer (HBSS + HEPES + Red40 dye quencher + FluxOr dye) was added and the assay plates were incubated for 45 min at room temperature in the dark. […] A stimulation buffer was added to the plate and the second kinetic read (2 min) was obtained. The rate constant was calculated from the kinetic reads and normalized to the positive and negative DMSO controls.
# % is scaled to controls: 0 for no effect and ±100 for the full control effect.
# Sequence of Voltage-gated inwardly rectifying potassium channel KCNH2 (Homo sapiens) (Q12809 whole entry, looked up): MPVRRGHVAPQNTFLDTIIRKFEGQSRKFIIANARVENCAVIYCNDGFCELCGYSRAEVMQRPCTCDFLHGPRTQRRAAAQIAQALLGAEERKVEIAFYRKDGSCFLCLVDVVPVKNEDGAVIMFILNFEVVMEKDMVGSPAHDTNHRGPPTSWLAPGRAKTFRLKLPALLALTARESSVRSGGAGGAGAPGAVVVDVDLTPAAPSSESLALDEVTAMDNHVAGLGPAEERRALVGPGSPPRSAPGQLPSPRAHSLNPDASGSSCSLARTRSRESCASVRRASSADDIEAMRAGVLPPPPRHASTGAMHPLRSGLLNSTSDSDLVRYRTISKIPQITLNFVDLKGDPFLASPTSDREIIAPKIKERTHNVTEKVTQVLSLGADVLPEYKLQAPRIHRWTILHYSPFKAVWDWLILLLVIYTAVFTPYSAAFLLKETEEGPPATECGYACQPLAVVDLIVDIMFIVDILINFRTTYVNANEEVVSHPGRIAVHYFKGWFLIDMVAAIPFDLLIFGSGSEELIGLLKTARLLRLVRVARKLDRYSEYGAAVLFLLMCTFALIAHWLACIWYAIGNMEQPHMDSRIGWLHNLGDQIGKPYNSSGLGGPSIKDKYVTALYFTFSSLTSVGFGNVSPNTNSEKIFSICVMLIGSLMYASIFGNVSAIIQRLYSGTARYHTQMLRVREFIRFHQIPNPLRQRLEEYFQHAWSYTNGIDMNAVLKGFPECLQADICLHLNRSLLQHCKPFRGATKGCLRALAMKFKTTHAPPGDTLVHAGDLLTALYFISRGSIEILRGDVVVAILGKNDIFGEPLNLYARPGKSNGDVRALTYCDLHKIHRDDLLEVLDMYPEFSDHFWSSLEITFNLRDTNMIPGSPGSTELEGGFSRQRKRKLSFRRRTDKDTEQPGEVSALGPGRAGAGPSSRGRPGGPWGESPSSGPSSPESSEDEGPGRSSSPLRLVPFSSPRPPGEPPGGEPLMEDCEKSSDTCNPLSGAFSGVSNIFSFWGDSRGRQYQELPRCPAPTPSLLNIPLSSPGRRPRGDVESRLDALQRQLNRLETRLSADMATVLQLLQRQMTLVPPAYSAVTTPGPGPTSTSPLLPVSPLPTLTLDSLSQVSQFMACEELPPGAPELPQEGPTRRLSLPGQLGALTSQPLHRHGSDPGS
row,SMILES,activity change
1,NCCc1ccc(S(=O)(=O)F)cc1,-7.95% (inactive)
2,CCOC(=O)C1(CCc2ccccc2)CCN(Cc2ccco2)CC1,-42.5% (inactive)
3,O=Cc1cn(Cc2ccc(F)cc2Cl)c2ccccc12,0.945% (inactive)
4,O=C1NC(=O)C(CCOc2ccccc2)(CCc2ccccc2)C(=O)N1,-6.81% (inactive)
5,CC(Cc1ccccc1)NCCC(c1ccccc1)c1ccccc1 (stereo not given),-106% (active)
6,NCC(O)c1ccc(O)cc1 (stereo not given),2.77% (inactive)
7,CC(=NCC1CCCO1)c1c(O)n(-c2ccccc2)c(=O)[nH]c1=O (stereo not given),-12.8% (inactive)
8,CCOC(=O)C1(Cc2ccc(Cl)cc2)CCN(C(C)CCn2cccn2)CC1 (stereo not given),-90.9% (active)
9,CC1(C)Cc2c(C#N)c(N3CCNCC3)nc(-c3ccco3)c2CS1,-1.97% (inactive)
10,CNC(=O)O/N=C(\N)Cc1csc2ccc(Cl)cc12,-2.66% (inactive)
